# Compound activity from PubChem BioAssay.
# DAX1 StAR inh: inhibitors of DAX1 repression of SF-1 activated StAR promoter. HEK293T StAR-luciferase reporter, SF-1/DAX-1 repression relief. inhibition, % at 6.8 µM. 370,000 compounds, 1.1% hits;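 active means inhibition above the mean over all tested compounds plus 3 SD, cut at about 3.6% in these data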;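 further: 0% = DAX-1 cells with DMSO and 100% = cells lacking DAX-1 with DMSO; higher inhibition means more luminescence from relief of DAX-1 repression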
# ssDAF-12 act: activates DAF-12 receptor from parasite S. stercoralis; activation, % at 6.8 µM; HEK293 ssDAF-12/GRIP1 lit1-tk-luc reporter, luminescence; % of 3 µM dafachronic acid response; 370,000 compounds, 1% hits; AID 652126;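 active means activation above the mean over all tested compounds plus 3 SD, cut at about 0.9% in these data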;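 further: 0% = DMSO-only wells and 100% = 3 µM delta7-dafachronic acid wells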
# SMARCA2 act: increases SMARCA2 function in MMTV reporter cells. 370,000 compounds, 1% hits. AID 652017. activation, % at 9.1 µM. MG213 cells, MMTV-luciferase reporter, dexamethasone, overnight; in the data active means activation above about 7.8%;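 further: 0% = vehicle wells and 100% = reference activator wells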
# hgDAF-12 ag: hgDAF-12 agonism, primary luciferase screen; HEK293 GAL4-hgDAF12 UAS-luciferase reporter, agonist luminescence; normalized to butyrate control; activation, % at 6.8 µM; 370,000 compounds, 1.8% hits;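 active means activation above a cutoff set at the mean of all screened compounds plus 3 SD, cut at about 10% in these data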;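 further: 0% = DMSO wells and 100% = sodium butyrate wells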
# hcDAF12 agonist: activates DAF-12 receptor from parasite H. contortus; activation, % at 6.8 µM; 370,000 compounds, 1.4% hits; HEK293 hcDAF-12 lit1-tk-luc reporter, luminescence; 0% DMSO, 100% Δ7-dafachronic acid;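 active means activation above the mean of all tested compounds plus 3 SD, cut at about 5.5% in these data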;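 further: 100% = response to 3 µM Δ7-dafachronic acid high control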
# SMARCA2 act conf: SMARCA2 activation, confirmation screen. shares compounds with SMARCA2 act. MG213 cells, MMTV-luciferase with dexamethasone, luminescence, overnight; MG213 cells expressing E1A, Rb sequestered; DMSO wells 0%, reference activator 100%. activation, % at 9.1 µM. 3,500 compounds, 30% hits;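 active means activation above its plate's cutoff, the mean activation of tested wells plus 3 SD, cut at about 7.9% in these data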
# VP16 Luc act: GAL4-VP16 reporter activation counter-screen; AID 686939; 3,500 compounds, 41% hits; activation, % at 9.1 µM; shares compounds with SMARCA2 act; HEK293 GAL4-VP16 pG5luc reporter, luciferase luminescence; scaled: DMSO wells 0%, SAHA wells 100%;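 active means activation above the solvent-only control well mean plus 3 SD, averaged across control plates, cut at about 5.2% in these data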
# An asterisk follows results filed as active; nt = not tested or not shown. A selection: hits, their analogues and other compounds. The true share with any hit is near 4.2%.
SMILES,DAX1 StAR inh,ssDAF-12 act,SMARCA2 act,hgDAF-12 ag,hcDAF12 agonist,SMARCA2 act conf,VP16 Luc act
O=C(Nc1ccc(Cl)cc1)c1ccncc1,0,0,0,2,-1,nt,nt
O=C(O)c1cc(N/N=C2/CC(c3ccccc3)Oc3ccccc32)ccc1Cl (stereo unspecified),1,-1,10*,2,2,3,2
COc1ccc(Br)cc1CN(C)CC(=O)Nc1c(Cl)ccc(C)c1Cl,-1,-2,8.1*,-3,-1,-6,0
C[C@@H]1ON(C)[C@H]2C[C@H]3c4cc(-c5ccccc5)ccc4CCN3C[C@@H]12,0,0,0,0,0,nt,nt
CC(C)C1OC(CCc2ccccc2)Cc2[nH][nH]c(=O)c21 (stereo unspecified),1,-1,5,1,2,nt,nt
CN(Cc1ccccc1)C(=O)OCc1cn(Cc2c(F)cccc2F)nn1,0,-1,-2,-1,-3,nt,nt
CCN(CC)c1ccc(NC(=O)c2ccc3c(c2)OCO3)cc1,1,0,10*,10,1,4,11*
C/C(=N\NC(=O)c1ccc2c(c1)OCO2)c1ccc2c(c1)OCO2,0,-1,5,4,0,nt,nt
COc1ccc(C(=O)NCCCN2CCCC2=O)cc1,0,-1,8.0*,2,0,-1,0
CS(=O)(=O)n1nc(-c2ccc(Cl)cc2)nc1N,1,-1,8.5*,-2,-1,1,1
O=C(O)CCSc1ncnc2sc(-c3ccccc3)cc12,-2,-3,-11,-14,-5,nt,nt
Clc1ccc2oc(-c3ccccc3)cc(=NCCCN3CCOCC3)c2c1,2,0,17*,16*,4,14*,5.6*
O=C(c1ccc(F)cc1)n1ccc2ccc(-c3ccc4ccn(Cc5ccccc5)c4c3)cc21,0,-1,-3,-1,0,nt,nt
CCCc1nc2ccc(Br)cn2c1Cc1ccccc1OC,-2,-1,-5,-1,-1,nt,nt
CCN(CC)CCn1c2ccccc2c2nc3ccccc3nc21,-1,0,34*,6,6.1*,111*,-1
COc1ccc(Nc2nc3ccccc3c(=O)s2)c(OC)c1,0,-1,2,-2,-3,nt,nt
O=C(NCCc1c[nH]c2ccccc12)OCc1cn(Cc2cc(F)ccc2F)nn1,-1,-1,0,-3,1,nt,nt
C[C@H]1COc2cc(N3CCC[C@H]3CO)ccc2S(=O)(=O)N1,2,1,10*,2,2,-3,0
Cc1ccccc1-c1cc2nc(NCc3ccccc3)n(C)c(=O)c2s1,0,0,-3,1,-2,nt,nt
CCCCOCCCNC(=O)C[C@@H]1C[C@@]2(C(=O)OC)CCCCC=C2N(Cc2ccco2)C1=O,0,-1,-1,-1,-1,nt,nt
O=C(NC1CCCCN(Cc2ccc(Cl)cc2)C1=O)c1ccc(F)cc1 (stereo unspecified),-1,-2,-4,0,-2,nt,nt
CC(=O)c1cc(C#N)c(SCC(=O)O)nc1C,-1,0,-1,-3,0,nt,nt
OCCCCCN=c1cc(-c2ccccc2)oc2ccc(Cl)cc12,1,-1,13*,9,5,19*,1
Fc1ccc(/C=C\c2nccc3c2[nH]c2ccccc23)cc1,1,0,16*,9,5.6*,4,3
Cn1c(=O)oc2cc(S(=O)(=O)N3CCN(CCO)CC3)ccc21,0,0,3,-1,-1,nt,nt
SMILES,DAX1 StAR inh,ssDAF-12 act,SMARCA2 act,hgDAF-12 ag,hcDAF12 agonist,SMARCA2 act conf,VP16 Luc act
O=C(COc1ccccc1)Nc1cccc(-c2nc3ccccc3[nH]2)c1,0,-1,9.2*,0,-2,6,4
COc1ccccc1[N+](=O)[O-],1,-1,-5,1,-1,nt,nt
CCCCCCNC(=O)c1c(N)[nH]c(C(=O)c2ccccc2)c1-c1ccc(O)cc1,nt,-2,nt,-2,-3,nt,nt
COc1ccccc1Oc1ccccc1[N+](=O)[O-],2,0,10.0*,9,2,0,3
C[C@H](O)[C@@H]1CN2CCc3c([nH]c4cccc(-c5ccccc5)c34)[C@@H]2C[C@@H]1N(C)C(=O)C1CCCCC1,-1,-1,9.7*,1,-3,-3,0
Cc1cccc(CN2CCSCCS2(=O)=O)c1,-1,-1,-4,0,0,nt,nt
CCN(CC)c1ccc(C=Nn2c(-c3cc(C)[nH]n3)n[nH]c2=S)cc1,-1,-1,-1,-1,3,nt,nt
CCCCc1ccc(NC(=O)CC(C)C)cc1,1,-1,9.7*,8,1,4,4
Cc1ccc(C)c(NC(=O)C2CCCN2S(=O)(=O)c2cccnc2)c1 (stereo unspecified),-1,0,-4,0,-1,nt,nt
CCC(C(=O)Nc1ccc2c(c1)OCCO2)n1nnc2ccccc2c1=O (stereo unspecified),0,0,8.7*,10,5,2,6.1*
O=C(O)C1CCCCC1C(=O)Nc1ccc(-c2ccccc2)cc1 (stereo unspecified),-1,-1,12*,3,1,1,-1
CC(C)CC1NC(=O)N(CC(=O)Nc2cccc(Br)c2)C1=O (stereo unspecified),-1,-1,9.6*,-2,0,1,1
O=C(Nc1ccccc1Br)C1CCN(C(=O)Cc2ccccc2)CC1,0,-1,9.0*,0,-3,-3,2
CCCC1CCC2(CC1)CCC2OC(=S)Nc1cccc(C(F)(F)F)c1 (stereo unspecified),nt,-2,nt,-3,0,nt,nt
CNc1ncnc2c1ncn2[C@@H]1O[C@H](CO)[C@@H](O)[C@H]1O,0,-1,8.4*,1,-2,0,1
C=CCn1c(-c2c(C)nc3cc(C)ccn23)n[nH]c1=S,0,-2,9.1*,-2,1,-3,0
O=Nc1c(O)c2ccccc2c2ccccc12,-3,-2,-8,-12,-5,nt,nt
